# In PubChem BioAssay (Tox21):
# Inconclusive results are not listed. Unmarked numbers belong to inactive results. Calls of active or inactive are those of the source. Unless noted, calls come from the whole dose curve.
# Test system: not listed separately
# Assay: p53 small molecule agonists, cell-based qHTS assay with human liver microsomes: qHTS cell viability counter screen (AID 1963579); note: nearly all actives have a fitted effect of over 45% in size; note: potency is the fitted concentration of half-maximal effect
# Conditions: p53RE-bla HCT-116 viability, ATP luminescence, 16 h, HLM; series mostly up to 66 µM; activity change, negative = cytotoxicity: at the top concentration
# In short: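 Metabolically activated exposure: compounds, human liver microsomes and NADPH (0.5 mg/mL final apiece) were added to p53RE-bla cells seeded 5 h earlier, left 16 h at 37 C, and then assessed for viability by CellTiter-Glo luminescence.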
# % is set by controls: 0 for no effect and ±100 for the full control effect.
SMILES,"activity change, negative = cytotoxicity",Potency
CCOC(=O)CC1(C)OCC(C)O1 (stereo unspecified),0.326%,
C1CC(COCC2CO2)CCC1COCC1CO1 (stereo unspecified),1.68%,
CCCCCCCCCCC(=O)O,0.557%,
O=C1OCc2ccccc21,3.98%,
CC1(C)C(=O)N(CO)C(=O)N1CO,-0.662%,
CCCC(c1cc(C(C)(C)C)c(O)cc1C)c1cc(C(C)(C)C)c(O)cc1C,,9.24 µM (active)
O=C(O)CNCC(=O)O,-6.14% [at 5.99 µM],
CCCS(=O)c1ccc2nc(NC(=O)OC)[nH]c2c1 (stereo unspecified),17.7% [at 30.3 µM],
O=C(OCc1ccccc1)C(=O)OCc1ccccc1,0.22%,
C/C=C(\C)C#N,-4.83%,
Cl[Si](Cl)(c1ccccc1)c1ccccc1,-1.69%,
N=C(N)c1ccc(OCCCOc2ccc(C(=N)N)cc2)cc1,-10.4% [at 30.3 µM],
COC(=O)C(C)O (stereo unspecified),3.29%,
CCc1nccnc1CC,-2.07% [at 13.5 µM],
C=CC(=O)OCCCCCCCCCC,0.741%,
CO[Si](CCCNc1ccccc1)(OC)OC,5.35%,
CCCCCCCCCCCCCCCCOS(=O)(=O)O,1.18% [at 30.3 µM],
CC(C)(c1ccc(Oc2ccc3c(c2)C(=O)OC3=O)cc1)c1ccc(Oc2ccc3c(c2)C(=O)OC3=O)cc1,2.58%,

# Test system: not listed separately
# Assay: p53 small molecule agonists, cell-based qHTS assay: qHTS cell viability counter screen (AID 1963581); note: nearly all actives have a fitted effect of over 45% in size; note: potency is the fitted concentration of half-maximal effect
# Conditions: p53RE-bla HCT-116 viability, ATP luminescence, 16 h; series mostly up to 66 µM; activity change, negative = cytotoxicity: at the top concentration
# In short: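 Luminescence from CellTiter-Glo, reflecting ATP content, serves as the cytotoxicity measure; it is taken after the 2 h reporter substrate step in HCT-116 p53RE-bla cells dosed for 16 h at 37 C.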
SMILES,"activity change, negative = cytotoxicity",Potency
C[C@H](CCC(=O)O)[C@H]1CC[C@H]2[C@@H]3[C@H](O)C[C@@H]4C[C@H](O)CC[C@]4(C)[C@H]3C[C@H](O)[C@]12C,-11.1% [at 30.3 µM],
CC(C)C[P+](C)(CC(C)C)CC(C)C,3.69%,
CCCCCCCCCCCCCCCCCCN(C)C,5.37% [at 30.3 µM],
CC(=O)Nc1cccc(C)c1,3.81%,
O=C(NCCN1CCOCC1)c1ccc(Cl)cc1,-9.12% [at 30.3 µM],
CCCC(C)C,-25.7%,
CCO,-2.16%,
CC(=O)Nc1ccc(OCC(O)CNC(C)C)cc1 (stereo unspecified),6.51% [at 30.3 µM],
CCOC(=O)CCCCCCCCC(=O)OCC,-0.418%,
CC(C)OC(=O)C(C(=O)OC(C)C)=C1SC=CS1,0.776% [at 30.3 µM],
Cc1ccc(C(=O)Oc2ccc(C(O)CNC(C)(C)C)cc2OC(=O)c2ccc(C)cc2)cc1 (stereo unspecified),-1.55% [at 30.3 µM],
Oc1ccc(Cl)c2cccnc12,9.19% [at 30.3 µM],
CCCCCCCC/C=C\CCCCCCCCOCCO,,21.1 µM (active)
CC(=O)OC(C)c1ccccc1 (stereo unspecified),0.0275%,
O=S(=O)(Cl)c1c(Cl)cccc1Cl,-8.83%,
C1CC(COCC2CO2)CCC1COCC1CO1 (stereo unspecified),-11.3%,
CCCCCCCCCCC(=O)O,-3.09%,
O=C1OCc2ccccc21,-7.52%,
CCCC(c1cc(C(C)(C)C)c(O)cc1C)c1cc(C(C)(C)C)c(O)cc1C,,5.83 µM (active)
O=C(O)CNCC(=O)O,-13% [at 5.99 µM],
O=C(OCc1ccccc1)C(=O)OCc1ccccc1,-12.2%,
Cl[Si](Cl)(c1ccccc1)c1ccccc1,8.83%,
N=C(N)c1ccc(OCCCOc2ccc(C(=N)N)cc2)cc1,3.8% [at 30.3 µM],
CCc1nccnc1CC,1.59% [at 13.5 µM],
C=CC(=O)OCCCCCCCCCC,-0.746%,
CCCCCCCCCCCCCCCCOS(=O)(=O)O,29% [at 30.3 µM],

# Test system: not listed separately
# Assay: p53 small molecule agonists, cell-based qHTS assay (AID 1963582; active = well fitted activation curve with a large enough effect in the signal ratio in the repeat runs, not every such curve was filed as active; the % refers to the signal ratio)
# Conditions: HCT-116 p53RE-bla reporter, beta-lactamase FRET ratio, 16 h; series mostly up to 66 µM; activation: at the top concentration
# In short: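 After plating, p53RE-bla cells sat 5 h in the incubator; compounds or DMSO vehicle were pinned in; a 16 h incubation at 37 C followed; FRET substrate was added and, 2 h later at RT, fluorescence was measured.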
row,SMILES,activation
1,C=CC(=C)CC/C=C(\C)CCC=C(C)C,-2.41% [at 13.5 µM]
2,C[C@H](CCC(=O)O)[C@H]1CC[C@H]2[C@@H]3[C@H](O)C[C@@H]4C[C@H](O)CC[C@]4(C)[C@H]3C[C@H](O)[C@]12C,1.36% [at 30.3 µM]
3,CCCCCCCCCCCCCCCCCCN(C)C,-0.33% [at 30.3 µM]
4,O=C(NCCN1CCOCC1)c1ccc(Cl)cc1,-0.506% [at 30.3 µM]
5,Cc1[nH]c(=O)c(C#N)cc1-c1ccc2nccn2c1,-3.76% [at 30.3 µM]
6,CCO,0.715%
7,CC(=O)Nc1ccc(OCC(O)CNC(C)C)cc1 (stereo unspecified),2.48% [at 30.3 µM]
8,CCOC(=O)CCCCCCCCC(=O)OCC,0.0064%
9,O=C(CN1CCN(Cc2ccc3c(c2)OCO3)CC1)N1c2ccccc2Sc2ccccc21,-0.123% [at 30.3 µM]
10,CC(=O)Oc1ccc(C(C)=O)cc1,-0.355%
11,CCOC(=O)CC1(C)OCC(C)O1 (stereo unspecified),1.02%
12,O=C1OCc2ccccc21,-0.49%
13,CC1(C)C(=O)N(CO)C(=O)N1CO,-1.66%
14,O=C(O)CNCC(=O)O,0.447% [at 5.99 µM]
15,O=C(OCc1ccccc1)C(=O)OCc1ccccc1,3.63%
16,C/C=C(\C)C#N,-3.18%
17,CCc1nccnc1CC,3.48% [at 13.5 µM]
18,CO[Si](CCCNc1ccccc1)(OC)OC,0.246%
19,CCCCCCCCCCCCCCCCOS(=O)(=O)O,-3.9% [at 30.3 µM]
20,CC(C)(c1ccc(Oc2ccc3c(c2)C(=O)OC3=O)cc1)c1ccc(Oc2ccc3c(c2)C(=O)OC3=O)cc1,-0.384%

# Biological target: 5-hydroxytryptamine receptor 2A (Homo sapiens) (UniProt P28223)
# Sequence (P28223 whole entry, looked up): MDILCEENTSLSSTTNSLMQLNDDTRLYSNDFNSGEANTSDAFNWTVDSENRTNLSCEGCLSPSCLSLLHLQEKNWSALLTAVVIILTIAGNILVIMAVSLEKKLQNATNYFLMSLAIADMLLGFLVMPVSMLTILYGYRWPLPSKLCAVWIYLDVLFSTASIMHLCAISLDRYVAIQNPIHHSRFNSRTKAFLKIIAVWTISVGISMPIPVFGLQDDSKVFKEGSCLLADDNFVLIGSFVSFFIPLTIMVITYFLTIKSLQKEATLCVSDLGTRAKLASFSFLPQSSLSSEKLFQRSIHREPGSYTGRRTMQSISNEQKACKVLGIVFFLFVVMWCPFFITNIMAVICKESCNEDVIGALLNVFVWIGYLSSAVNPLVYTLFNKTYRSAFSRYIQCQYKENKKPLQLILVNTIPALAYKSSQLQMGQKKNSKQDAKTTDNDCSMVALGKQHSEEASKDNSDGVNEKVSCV
# Assay: 5-hydroxytryptamine receptor 2A (HTR2A) small molecule antagonists, cell-based qHTS assay (AID 1963586); note: nearly all actives have a fitted effect of over 45% in size; note: potency is the fitted concentration of half-maximal effect
# Conditions: HTR2A-CHO cells, DOI-induced calcium flux, fluorescence; series mostly up to 61.5 µM; activity, negative = inhibition: at the top concentration
# In short: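 CHO cells stably expressing human HTR2A were plated for 18 h at 37 C, then loaded with calcium dye for 1 h. Compounds were preincubated 5 min at room temperature before DOI (4 nM solution) was added. Kinetic fluorescence was read for 3 min.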
SMILES,"activity, negative = inhibition",Potency
C=CC(=C)CC/C=C(\C)CCC=C(C)C,22.2% [at 12.7 µM],
CC(C)C[P+](C)(CC(C)C)CC(C)C,0.197%,
CCOC(=O)O[C@H](C)OC(=O)c1ccc2c(c1)cc(C(=O)NC1CCN(C(C)C)CC1)n2Cc1cc(-c2ccc(Cl)s2)on1,-1.79%,
CC(=O)Nc1cccc(C)c1,67.1%,
CCCCCCCCCCCCCOP(=O)(O)O,-0.0062%,
CCCC(C)C,6.17%,
Cc1[nH]c(=O)c(C#N)cc1-c1ccc2nccn2c1,17.7% [at 28.5 µM],
O=C(NS(=O)(=O)/C=C/c1ccccc1)c1ccc(F)cc1Cl,-0.869%,
CC(C)OC(=O)C(C(=O)OC(C)C)=C1SC=CS1,1.43% [at 28.5 µM],
O=C(CN1CCN(Cc2ccc3c(c2)OCO3)CC1)N1c2ccccc2Sc2ccccc21,-15.5% [at 28.5 µM],
Cc1ccc(C(=O)Oc2ccc(C(O)CNC(C)(C)C)cc2OC(=O)c2ccc(C)cc2)cc1 (stereo unspecified),49.6% [at 28.5 µM],
Oc1ccc(Cl)c2cccnc12,32.4% [at 28.5 µM],
CCCCCCCC/C=C\CCCCCCCCOCCO,,24.4 µM (active)
CC(=O)OC(C)c1ccccc1 (stereo unspecified),5.17%,
O=S(=O)(Cl)c1c(Cl)cccc1Cl,-11.2%,
CCOC(=O)CC1(C)OCC(C)O1 (stereo unspecified),6.82%,
C1CC(COCC2CO2)CCC1COCC1CO1 (stereo unspecified),0.611%,
CCCCCCCCCCC(=O)O,17.4%,
CC1(C)C(=O)N(CO)C(=O)N1CO,15.9%,
CCCC(c1cc(C(C)(C)C)c(O)cc1C)c1cc(C(C)(C)C)c(O)cc1C,11.6%,
CCCS(=O)c1ccc2nc(NC(=O)OC)[nH]c2c1 (stereo unspecified),11% [at 28.5 µM],
C/C=C(\C)C#N,14.5%,
Cl[Si](Cl)(c1ccccc1)c1ccccc1,16.2%,
N=C(N)c1ccc(OCCCOc2ccc(C(=N)N)cc2)cc1,31.3% [at 28.5 µM],
COC(=O)C(C)O (stereo unspecified),17.1%,
C=CC(=O)OCCCCCCCCCC,-6.86%,
CO[Si](CCCNc1ccccc1)(OC)OC,10.2%,
